p53 reactivation = qHTS assay for re-activators of p53 using a Luc reporter; Potency, µM (doses to about 92.2 µM), for the others: at the top dose activity change, positive = activation, hits mostly activators; 0.063% of 320,000 active; H1299 p53-A138V BP100-luciferase reporter, luminescence, 24 h; AID 504706, 2011; also: % of control where 0% means no effect; nearly all actives have a fitted effect of over 45% in size
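p53-null H1299 cells stably carrying temperature-sensitive p53-A138V and a BP100-luciferase reporter were pinned with compounds (4-point, 1:5 series) and held 24 hrs at 37 deg C. Luminescence was read 10 min after detection reagent.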
FLuc modulator = qHTS profiling assay for firefly luciferase inhibitor/activator using purifed enzyme and Km concentrations of substrates (counterscreen for miR-21 project); purified FLuc, Km substrates, luminescence inhibition; Potency, µM (top dose mostly 57.5 µM), for inactives: at the top dose activity change, negative = inhibition, usual class: inhibitors; 6.9% of 360,000 active; AID 588342, 2011;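 also: plate controls were vehicle for no effect and reference inhibitor for full effect; nearly all actives have a fitted effect of over 55% in size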
Target sequence (P08659 whole entry, looked up): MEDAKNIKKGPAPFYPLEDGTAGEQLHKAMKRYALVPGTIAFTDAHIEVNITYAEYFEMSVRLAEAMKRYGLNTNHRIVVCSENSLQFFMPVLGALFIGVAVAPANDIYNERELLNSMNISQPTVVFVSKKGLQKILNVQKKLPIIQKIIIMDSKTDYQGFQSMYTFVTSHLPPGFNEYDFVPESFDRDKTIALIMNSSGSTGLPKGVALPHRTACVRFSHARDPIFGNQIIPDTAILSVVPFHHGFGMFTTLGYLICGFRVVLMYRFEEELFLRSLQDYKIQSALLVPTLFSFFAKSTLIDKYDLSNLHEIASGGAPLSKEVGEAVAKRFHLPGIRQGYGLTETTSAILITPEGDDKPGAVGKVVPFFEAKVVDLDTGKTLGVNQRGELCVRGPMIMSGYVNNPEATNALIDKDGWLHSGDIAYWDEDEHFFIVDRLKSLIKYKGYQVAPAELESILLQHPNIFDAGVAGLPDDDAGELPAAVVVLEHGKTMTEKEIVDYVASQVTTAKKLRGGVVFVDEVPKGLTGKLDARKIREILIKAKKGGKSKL
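Biochemical qHTS of compounds, final roughly 60 µM downward over six points, against 10 nM purified firefly luciferase using Km concentrations of substrates (10 uM D-luciferin, 10 uM ATP) in Tris acetate pH 7.5 buffer; luminescence output.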
ELG1 genotoxic = qHTS screen for small molecules that induce genotoxicity in human embryonic kidney (HEK293T) cells expressing luciferase-tagged ELG1; 1.3% of 330,000 active; AID 504466, 2011; Potency, µM (top dose mostly 46 µM), without a hit: at the top dose activity change, positive = activation, usual class: activators; HEK293T ELG1-luciferase reporter, luminescence, 16 h; also: % of control where 0% means no effect; nearly all actives have a fitted effect of over 60% in size
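Step 1: seed 2,000 HEK293T ELG1-luciferase cells per well. Step 2: add compound or DMSO, incubate 16 hr at 37 °C. Step 3: ONE-Glo, 30 min at room temperature, read luminescence.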
SMN2 splice up = qHTS Assay for Enhancers of SMN2 Splice Variant Expression; 2.8% of 210,000 active; HEK293 SMN2-luciferase splicing reporter, luminescence, 30-36 h; AID 1458, 2008; Potency, µM (titrated, usually from 46.1 µM), inactives show at the highest dose activity change, positive = activation, actives largely listed as activators; also: % of control where 0% means no effect; nearly all actives have a fitted effect of over 55% in size
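HEK293 cells carry an SMN2 […]–luciferase reporter in which exon 7 inclusion puts luciferase in frame. Cells were plated 10-12 h before compound addition, then incubated 30-36 h at 37C. ONE-Glo luminescence was read; sodium butyrate at 4.5 mM final served as control.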
NPC1 promoter act = qHTS Assay for NPC1 Promoter Activators; 2.4% of 320,000 active; Potency, µM (highest dose often 9.22 µM), inactives show at the highest dose activation, hits mostly activators; AID 485313, 2010; Huh7 NPC1 promoter luciferase reporter, 24 h; also: % of control where 0% means no effect; nearly all actives have a fitted effect of over 60% in size
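Compounds in DMSO were transferred onto Huh7 NPC1-luciferase reporter cells pre-incubated 2 h; after 24 h at 37 °C, Amplite reagent was dispensed and luminescence recorded 10 min later.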
Rab9 prom act = qHTS Assay for Rab9 Promoter Activators | Huh7 Rab9 promoter-luciferase reporter, luminescence, 24 h | Potency, µM (doses to about 9.22 µM), inactives show at the top dose activation, negative = inhibition, usual class: activators | 2.8% of 320,000 active | AID 485297, 2010; also: % of control where 0% means no effect; nearly all actives have a fitted effect of over 60% in size
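Rab9 promoter-driven luciferase in stably transfected Huh7 cells; 1500 cells/well rested 2 h, exposed to compound in DMSO for 24 h at 37 °C, 5% CO2. Luminescence read 10 min after adding luciferase reagent at ambient temperature.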
* hit, by the source's call; ? = inconclusive; nt = not tested or not shown; [ ] = another dose, or the depositor's remark. In the library only some 7.3% were active in any assay of this set; here they are far more common. Calls follow the shape of the dose curve; as a rule, active = well fitted curve in the direction sought with a large enough effect; inconclusive = small, poorly fitted or top-dose-only effect, or another doubt; inactive = no such curve, though single readings can be large; an effect the other way counts as inactive or inconclusive. Potency is read from the fitted curve at half-maximal effect.

SMILES	p53 reactivation	FLuc modulator	ELG1 genotoxic	SMN2 splice up	NPC1 promoter act	Rab9 prom act
CSc1ccccc1OCc1cc(C(=O)N2CCN(c3ccccc3)CC2C)no1 (configuration not stated)	22%	15µM*	13%	nt	?	4.5µM*
O=C(NCCC1=CCCCC1)c1ccc2c(=O)n3c(nc2c1)CCCCC3	11%	-18%	0%	-16%	13%	4%
O=C(c1ccc(CSc2ccc(Cl)cc2)cc1)N1CCCC1	2%	19µM*	10%	8%	24%	?
COc1cccc(Nc2ncnc3sc(C)cc23)c1	?	17µM*	?	nt	26%	?
NCCCCC(N)C(=O)NC(Cc1ccc(O)cc1)C(=O)NC(CCCCN)C(=O)O (configuration not stated)	nt	nt	nt	1%	nt	nt
CCOc1ccc(-c2csc(NC(=O)c3ccco3)n2)cc1	?	12µM*	?	nt	24%	?
Cc1cccc(C(=O)c2c(N)sc3c2CCC(C)C3)c1 (configuration not stated)	?	21µM*	?	nt	?	?
O=C(N/N=C/c1ccccc1)c1ccc(-c2ccccc2)cc1	9%	-17%	5%	nt	15%	?
CCOc1ccc(C(=O)NCCn2cc(SCC(=O)Nc3cc(C)on3)c3ccccc32)cc1	-8%	12µM*	-4%	-23%	0%	1%
CCOC(=O)c1cc(-c2ccc(F)cc2)n(CCC(=O)Nc2nc3ccc(OC)cc3s2)c1C	nt	-2%	nt	nt	nt	nt
Cc1ccc(C(=O)COC(=O)C2CCC2)cc1	2%	0.38µM*	2%	nt	0%	-3%
CCOc1ccc(/C=C2\SC(=S)N(CCCC(=O)NCCCN3CCOCC3)C2=O)cc1	-12%	9.5µM*	-16%	nt	-34%	-37%
Clc1ccccc1Cc1cn2cc(-c3ccccc3)nc2s1	nt	0.17µM*	nt	2.5µM*	nt	nt
CC1=CCC(COC(=O)Nc2ccccc2)CC1 (configuration not stated)	?	6.7µM*	?	18µM*	2.8µM*	4µM*
COc1cn(CC(=O)Nc2ccccc2)c(CN2CCCCC2)cc1=O	nt	0%	nt	nt	nt	nt
CCOC(=O)c1cc(-c2nnc(-c3ccc(Cl)cc3)o2)c(C)nc1C	4%	1%	2%	-18%	0%	-3%
COc1ccc(-c2csc(NC(=O)Cc3ccccc3F)n2)cc1OC	1%	?	-24%	nt	-13%	-7%
COC(=O)c1cc2sc(Cl)cc2n1Cc1nc(-c2ccccc2F)oc1C	nt	-7%	nt	3%	nt	nt
CCOc1ccc(C(=O)Nc2ccc3nn(-c4ccc(OC)c(Cl)c4)nc3c2)cc1	nt	-6%	nt	nt	nt	nt
C=CCNc1oc(-c2ccc(OC)cc2)nc1C#N	9%	8.5µM*	15µM*	?	?	2.8µM*
COc1ccc(-n2nc(C(=O)N3CCN(c4cccc(C)c4)C(C)C3)c3c4ccccc4n(C)c3c2=O)cc1Cl (configuration not stated)	nt	-2%	nt	0%	nt	nt
NC(=O)C1(N2CCCCC2)CCN(C(=O)Nc2ccc(F)cc2F)CC1	nt	-2%	nt	-3%	nt	nt
O=C(Nc1ccc(Cl)cc1)c1ccco1	1%	17µM*	?	nt	2.8µM*	?
O=C(Cc1ccccc1)Nc1nnc(SCC(=O)NC2CCCC2)s1	0%	-1%	9%	3%	2%	-6%
ClC(Cl)(Cl)c1nc(N/N=C/c2ccncc2)c2ccccc2n1	1%	-1%	-7%	2%	-3%	1%
SMILES	p53 reactivation	FLuc modulator	ELG1 genotoxic	SMN2 splice up	NPC1 promoter act	Rab9 prom act
Cc1cc(NC(=O)c2ccco2)sc1C	?	5.4µM*	?	nt	2µM*	2µM*
O=c1c(-c2ccccc2)c[nH]n1-c1cccc([N+](=O)[O-])c1	13%	15µM*	18%	nt	?	?
COC(=O)c1ccc(C(NC(=O)OCc2ccccc2)/C(F)=C/[C@@H](C)C(=O)NCc2nc3ccccc3s2)cc1 (some centres not stated)	nt	nt	nt	-9%	nt	nt
Cc1c2ccccc2nc2c(F)c(NC(C)C)c(F)c(F)c12	?	3µM*	?	16µM*	?	?
O=S(=O)(NCCc1csc2nc(-c3ccc(F)cc3)nn12)c1ccc(Oc2ccccc2)cc1	nt	7%	nt	nt	nt	nt
CCO[C@H]1O[C@@H]([C@H](COCc2ccccc2)OCc2ccccc2)[C@@H](OCc2ccccc2)[C@H]1O	nt	nt	nt	-8%[20.6 µM]	nt	nt
O=c1cc(-c2ccc(O)cc2)oc2cc(O)cc(O)c12	nt	nt	nt	22µM*	?	20%[46.1 µM]
CCN1C(=O)/C(=C/N2CCc3ccccc3C2)SC1=S	4%	24µM*	10%	nt	?	?
O=C(COc1ccccc1Cl)N1CCc2ccccc21	?	6.7µM*	9.2µM*	nt	2µM*	1.3µM*
Cc1ccc(S(=O)(=O)c2nnn3c2nc(N2CCC(C)CC2)c2cc(Cl)ccc23)cc1C	nt	-4%	nt	0%	nt	nt
COCC(=O)N1CCC2(CC1)CN(c1ccncc1)C2	nt	nt	nt	-25%	nt	nt
CC1=C(/C=C/C(C)=C/C=C/C(C)=C/C(=O)O)C(C)(C)CCC1O (configuration not stated)	nt	nt	nt	-32%	nt	nt
Cn1c(-c2ccccn2)[n+](C)c2ccccc21	-2%	-2%	1%	nt	-11%	1%
COCCNC(=O)C(=O)Nc1cccc(Br)c1	10%	-1%	?	-13%	3%	3%
O=C(N/N=C/c1cccc2ccccc12)c1ccncc1	-8%	?	-6%	nt	3%	-7%
COc1cccc(C=NCC(C)N=Cc2cccc(OC)c2O)c1O (configuration not stated)	?	1%	1%	-16%	-2%	-6%
O=C(Cc1ccccc1F)Nc1nc(-c2ccc(F)cc2)cs1	21%	11µM*	-14%	nt	8%	?
CCCC1(C(=O)OC)C=C2C(=C(c3ccccc3)C(=O)C2C)CN1 (configuration not stated)	nt	nt	nt	-14%	nt	nt
CCOc1cc(/C=C2\NC(=S)N(c3c(C)n(C)n(-c4ccccc4)c3=O)C2=O)ccc1O	-3%	-1%	2%	3%	-4%	-5%
CCCCOc1cccc(C(=O)N(Cc2ccc(Cl)cc2)C2CCS(=O)(=O)C2)c1 (configuration not stated)	nt	-4%	nt	-26%	nt	nt
O=C(NC(C(=O)N/N=C/c1c2ccccc2cc2ccccc12)c1n[nH]c(=O)c2ccccc12)c1ccccc1 (configuration not stated)	4%	1%	-3%	nt	0%	8%
Cc1cccc(Nc2nc(-c3sc(C)nc3C)cs2)c1	23%	19µM*	?	nt	?	?
COC(=O)c1ccccc1NC(=S)NC(=O)c1ccccc1	5%	-9%	6%	2%	3%	1%

High-throughput results deposited in PubChem by National Center for Advancing Translational Sciences (NCATS).
